Measurements from PubChem BioAssay (EPA / NIEHS).
The source made the active and inactive calls. The calls were made as follows: active = hit-call score of the fitted dose curve at least 0.9, where 1 is the maximum; inactive = score below 0.9.

Key:
Settings in all cases: mRNA level, 48 h; actives raise or lower the signal
[1] = read-out: Apoptosis regulator Bcl-2 (Homo sapiens) (UniProt P10415); assay: LTEA_HepaRG_BCL2: Life Technologies and Expression Analysis (LTEA) Assay for Bcl-2 gene using HepaRG (AID 2283475);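 also: BCL2 transcript by TaqMan qRT-PCR normalised to ACTB GAPDH and POLR2A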
Outline: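 Each chemical was tested in duplicate on HepaRG cultures held in serum-free induction medium for 48 h, highest concentration 100 uM with half-log dilutions. Transcript levels came from multiplexed qRT-PCR, normalised to housekeeping genes; activity was scored in either direction relative to DMSO.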

[2] = read-out: Bcl-2 (BID) gene, BID (gene 637); assay: LTEA_HepaRG_BID: Life Technologies and Expression Analysis (LTEA) Assay for Bcl-2 (BID) gene using HepaRG (AID 2283476)
Outline: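 Assay used HepaRG hepatic cells treated 48 h in serum-free medium with half-log dilutions from 100 uM. Endpoint: BID mRNA, qRT-PCR, normalized to ACTB/GAPDH/POLR2A.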

Caspase-3 (Homo sapiens) = Caspase-3 (Homo sapiens) (UniProt P42574); assay: LTEA_HepaRG_CASP3: Life Technologies and Expression Analysis (LTEA) Assay for cysteine-aspartic acid protease (CASP3) using HepaRG (AID 2283477)
Chain of Caspase-3 (Homo sapiens) (P42574 whole entry, looked up): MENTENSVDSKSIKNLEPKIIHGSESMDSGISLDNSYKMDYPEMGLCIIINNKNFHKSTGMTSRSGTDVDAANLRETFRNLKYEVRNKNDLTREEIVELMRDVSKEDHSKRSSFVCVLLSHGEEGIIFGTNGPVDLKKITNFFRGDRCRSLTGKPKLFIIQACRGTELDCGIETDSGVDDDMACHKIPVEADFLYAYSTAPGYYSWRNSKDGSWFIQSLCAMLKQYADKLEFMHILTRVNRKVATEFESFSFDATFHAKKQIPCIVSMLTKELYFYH
Outline: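 Transcript-level assay: CASP3 mRNA in human HepaRG after 48 h treatment, eight half-log concentrations from 100 uM in 0.5% DMSO, quantified by qRT-PCR.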

[3] = read-out: Cytochrome P450 (CYP24A1), CYP24A1 (gene 1591); assay: LTEA_HepaRG_CYP24A1: Life Technologies and Expression Analysis (LTEA) Assay for Cytochrome P450 (CYP24A1) using HepaRG (AID 2283478)
Outline: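 Gene expression of CYP24A1 by TaqMan qRT-PCR in HepaRG after 48 h treatment, highest concentration 100 uM; activity fitted in both directions relative to DMSO vehicle.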

[4] = read-out: Cytochrome P450 (CYP1A2), CYP1A2 (gene 1544); assay: LTEA_HepaRG_CYP1A2: Life Technologies and Expression Analysis (LTEA) Assay for Cytochrome P450 (CYP1A2) using HepaRG (AID 2283479);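 as to AC50: TaqMan qRT-PCR transcript level normalized to ACTB GAPDH and POLR2A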
Outline: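 In duplicate wells, HepaRG cultures maintained in 0.5% DMSO were treated 48 h across an 8-point, half-log series topping at 100 uM; phenobarbital (1 mM) served as induction control. Expression was read by qRT-PCR.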

[5] = read-out: cysteine-aspartic acid protease (CASP8), CASP8 (gene 841); assay: LTEA_HepaRG_CASP8: Life Technologies and Expression Analysis (LTEA) Assay for cysteine-aspartic acid protease (CASP8) using HepaRG (AID 2283480)
Outline: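 Concentration-response in duplicate up to 100 uM (half-log steps, 0.5% DMSO) on differentiated HepaRG cultures for 48 h. Expression change of CASP8 mRNA is determined by TaqMan qRT-PCR with housekeeping-gene normalization.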

[6] = read-out: Cytochrome P450 (CYP2B6), CYP2B6 (gene 1555); assay: LTEA_HepaRG_CYP2B6: Life Technologies and Expression Analysis (LTEA) Assay for Cytochrome P450 (CYP2B6) using HepaRG (AID 2283481)
Outline: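 Human HepaRG, 48 h dosing, 0.5% DMSO vehicle, top dose 100 uM. CYP2B6 transcript by qRT-PCR, housekeeping-normalized, bidirectional curve fit.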

[7] = read-out: Cytochrome P450 2C19 (Homo sapiens) (UniProt P33261); assay: LTEA_HepaRG_CYP2C19: Life Technologies and Expression Analysis (LTEA) Assay for CYP2C19 using HepaRG (AID 2283482)
Outline: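 Endpoint: CYP2C19 mRNA change, bidirectional fit vs 0.5% DMSO. Cells: HepaRG, 48 h exposure, eight-point series topping at 100 uM. Quantitation: qRT-PCR normalized to ACTB, GAPDH, POLR2A.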

CYP2C8 (gene 1558) = assay: LTEA_HepaRG_CYP2C8: Life Technologies and Expression Analysis (LTEA) Assay for CYP2C8 using HepaRG (AID 2283483)
Outline: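 This is a transcriptional endpoint in HepaRG cultures: 48 h exposure, highest concentration 100 uM. CYP2C8 mRNA is quantified by TaqMan qRT-PCR.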

CYP2C9 (gene 1559) = assay: LTEA_HepaRG_CYP2C9: Life Technologies and Expression Analysis (LTEA) Assay for CYP2C9 using HepaRG (AID 2283484)
Outline: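 Eight-point concentration-response (highest 100 uM, half-log dilutions) in HepaRG cells for 48 h; CYP2C9 expression by qRT-PCR normalized to ACTB, GAPDH, POLR2A. Bidirectional fit, DMSO baseline.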

Chain of Cytochrome P450 2C19 (Homo sapiens) (P33261 whole entry, looked up): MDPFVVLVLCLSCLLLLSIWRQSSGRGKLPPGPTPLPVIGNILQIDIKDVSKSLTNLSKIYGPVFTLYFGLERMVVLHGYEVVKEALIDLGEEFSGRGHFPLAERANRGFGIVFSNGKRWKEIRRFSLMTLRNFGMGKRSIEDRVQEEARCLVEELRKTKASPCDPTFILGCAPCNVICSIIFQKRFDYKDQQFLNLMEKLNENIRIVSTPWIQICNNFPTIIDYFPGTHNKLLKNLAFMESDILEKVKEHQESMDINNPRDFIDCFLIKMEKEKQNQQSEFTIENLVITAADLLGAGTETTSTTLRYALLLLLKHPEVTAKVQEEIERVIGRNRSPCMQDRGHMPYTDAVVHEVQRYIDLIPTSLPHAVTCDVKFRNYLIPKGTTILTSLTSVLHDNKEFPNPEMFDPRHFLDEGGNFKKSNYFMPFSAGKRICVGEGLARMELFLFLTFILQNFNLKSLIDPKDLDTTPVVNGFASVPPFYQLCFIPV
Chain of Apoptosis regulator Bcl-2 (Homo sapiens) (P10415 whole entry, looked up): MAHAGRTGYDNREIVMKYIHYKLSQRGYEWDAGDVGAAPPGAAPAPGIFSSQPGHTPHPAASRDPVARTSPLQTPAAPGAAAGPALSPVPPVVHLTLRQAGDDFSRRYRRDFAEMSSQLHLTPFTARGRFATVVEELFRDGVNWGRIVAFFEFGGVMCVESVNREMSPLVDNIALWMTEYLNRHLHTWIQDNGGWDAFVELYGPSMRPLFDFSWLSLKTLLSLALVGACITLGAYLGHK

## Oc1ccccc1
[1]
  outcome: inactive
[2]
  outcome: inactive
Caspase-3 (Homo sapiens)
  outcome: inactive
[3]
  outcome: inactive
[4]
  outcome: inactive
[5]
  outcome: inactive
[6]
  outcome: inactive
[7]
  outcome: inactive
CYP2C8 (gene 1558)
  outcome: inactive
CYP2C9 (gene 1559)
  outcome: inactive

## CCN(Cc1cccnc1)C(=O)c1cccc(Cl)c1[C@]1(C)C(=O)N(Cc2ccc(OC)cc2OC)c2ccc(Cl)cc21
[1]
  AC50: 11.4 µM (active)
Caspase-3 (Homo sapiens)
  outcome: inactive
[3]
  outcome: inactive
[4]
  AC50: 22.2 µM (active)
[5]
  AC50: 12.5 µM (active)
[6]
  AC50: 25.8 µM (active)
[7]
  AC50: 26.1 µM (active)
CYP2C8 (gene 1558)
  AC50: 25.8 µM (active)
CYP2C9 (gene 1559)
  AC50: 26.2 µM (active)

## c1ccc2n[nH]nc2c1
[1]
  outcome: inactive
Caspase-3 (Homo sapiens)
  outcome: inactive
[3]
  outcome: inactive
[4]
  outcome: inactive
[5]
  outcome: inactive
[6]
  outcome: inactive
[7]
  outcome: inactive
CYP2C8 (gene 1558)
  outcome: inactive
CYP2C9 (gene 1559)
  outcome: inactive

## O=C1O[C@H]([C@@H](O)CO)C(O)=C1O
[1]
  outcome: inactive
Caspase-3 (Homo sapiens)
  outcome: inactive
[3]
  outcome: inactive
[4]
  outcome: inactive
[5]
  outcome: inactive
[6]
  outcome: inactive
[7]
  outcome: inactive
CYP2C8 (gene 1558)
  outcome: inactive
CYP2C9 (gene 1559)
  outcome: inactive

## Clc1ccccc1C(c1ccccc1)(c1ccccc1)n1ccnc1
[1]
  AC50: 23 µM (active)
Caspase-3 (Homo sapiens)
  outcome: inactive
[3]
  outcome: inactive
[4]
  AC50: 7.26 µM (active)
[5]
  outcome: inactive
[6]
  AC50: 26 µM (active)
[7]
  AC50: 27.4 µM (active)
CYP2C8 (gene 1558)
  AC50: 23.9 µM (active)
CYP2C9 (gene 1559)
  AC50: 93.4 µM (active)

## O=C(O)c1ccccc1-n1cc(C(=O)O)c(=O)c2cc(Nc3c(F)cc(F)cc3Cl)c(Cl)cc21
[1]
  outcome: inactive
Caspase-3 (Homo sapiens)
  outcome: inactive
[3]
  outcome: inactive
[4]
  outcome: inactive
[5]
  outcome: inactive
[6]
  AC50: 11.2 µM (active)
[7]
  AC50: 5.7 µM (active)
CYP2C8 (gene 1558)
  AC50: 7.91 µM (active)
CYP2C9 (gene 1559)
  outcome: inactive

## Cc1cc(F)ccc1-c1cc(N2CC[C@@H](O)[C@H]2CO)ncc1N(C)C(=O)C(C)(C)c1cc(C(F)(F)F)cc(C(F)(F)F)c1
[1]
  AC50: 19.7 µM (active)
Caspase-3 (Homo sapiens)
  AC50: 76.6 µM (active)
[3]
  outcome: inactive
[4]
  AC50: 21.1 µM (active)
[5]
  outcome: inactive
[6]
  AC50: 22.3 µM (active)
[7]
  AC50: 23.7 µM (active)
CYP2C8 (gene 1558)
  AC50: 21.4 µM (active)
CYP2C9 (gene 1559)
  outcome: inactive

## COc1ccc2cc(S(=O)(=O)N[C@H](CC(=O)N[C@H](Cc3ccc(CN4[C@H](C)CCC[C@@H]4C)cc3)C(=O)N(C)C(C)C)c3ccc4c(c3)OCO4)ccc2c1
[1]
  outcome: inactive
Caspase-3 (Homo sapiens)
  AC50: 19.4 µM (active)
[3]
  outcome: inactive
[4]
  AC50: 7.93 µM (active)
[5]
  AC50: 25.1 µM (active)
[6]
  AC50: 11.5 µM (active)
[7]
  AC50: 23.7 µM (active)
CYP2C8 (gene 1558)
  outcome: inactive
CYP2C9 (gene 1559)
  AC50: 11.9 µM (active)

## CC(C)(O)c1ccc(CNC(=O)c2cccnc2Oc2ccc3nonc3c2)cc1
[1]
  outcome: inactive
Caspase-3 (Homo sapiens)
  outcome: inactive
[3]
  outcome: inactive
[4]
  AC50: 50 µM (active)
[5]
  outcome: inactive
[6]
  AC50: 0.987 µM (active)
[7]
  AC50: 12.1 µM (active)
CYP2C8 (gene 1558)
  AC50: 13 µM (active)
CYP2C9 (gene 1559)
  outcome: inactive

## Cc1cn([C@H]2C[C@H](N=[N+]=[N-])[C@@H](CO)O2)c(=O)[nH]c1=O
[1]
  outcome: inactive
Caspase-3 (Homo sapiens)
  outcome: inactive
[3]
  outcome: inactive
[4]
  outcome: inactive
[5]
  outcome: inactive
[6]
  outcome: inactive
[7]
  outcome: inactive
CYP2C8 (gene 1558)
  outcome: inactive
CYP2C9 (gene 1559)
  outcome: inactive

## CCO[Si](CCCNC(N)=O)(OCC)OCC
[1]
  outcome: inactive
Caspase-3 (Homo sapiens)
  outcome: inactive
[3]
  outcome: inactive
[5]
  outcome: inactive
[6]
  outcome: inactive
[7]
  outcome: inactive
CYP2C8 (gene 1558)
  outcome: inactive
CYP2C9 (gene 1559)
  outcome: inactive

## CCCCCCCCN(C)CCCCCCCC
[1]
  outcome: inactive
Caspase-3 (Homo sapiens)
  outcome: inactive
[4]
  outcome: inactive
[5]
  outcome: inactive
[6]
  outcome: inactive
[7]
  outcome: inactive
CYP2C8 (gene 1558)
  outcome: inactive
CYP2C9 (gene 1559)
  outcome: inactive

## O=C(OCCCCCCOC(=O)c1ccccc1)c1ccccc1
[1]
  outcome: inactive
Caspase-3 (Homo sapiens)
  outcome: inactive
[3]
  outcome: inactive
[4]
  AC50: 12.5 µM (active)
[5]
  outcome: inactive
[6]
  outcome: inactive
[7]
  outcome: inactive
CYP2C8 (gene 1558)
  outcome: inactive
CYP2C9 (gene 1559)
  outcome: inactive

## CN(C)c1ccc(C(=C2C=CC(=[N+](C)C)C=C2)c2ccc(N(C)C)cc2)cc1
[1]
  AC50: 5 µM (active)
Caspase-3 (Homo sapiens)
  AC50: 12.1 µM (active)
[3]
  outcome: inactive
[4]
  AC50: 2.05 µM (active)
[5]
  outcome: inactive
[6]
  AC50: 3.45 µM (active)
[7]
  AC50: 5.94 µM (active)
CYP2C8 (gene 1558)
  AC50: 3.61 µM (active)
CYP2C9 (gene 1559)
  AC50: 3.82 µM (active)

## Cc1c2ccccc2c(C)c2c1ccc1ccccc12
[1]
  AC50: 78.3 µM (active)
Caspase-3 (Homo sapiens)
  outcome: inactive
[3]
  outcome: inactive
[4]
  AC50: 85 µM (active)
[5]
  outcome: inactive
[6]
  AC50: 50 µM (active)
[7]
  AC50: 75.9 µM (active)
CYP2C8 (gene 1558)
  AC50: 37.7 µM (active)
CYP2C9 (gene 1559)
  AC50: 37.2 µM (active)

## COCC(C)OCC(C)OCC(C)O (stereo not drawn)
[1]
  outcome: inactive
Caspase-3 (Homo sapiens)
  outcome: inactive
[3]
  outcome: inactive
[4]
  outcome: inactive
[5]
  outcome: inactive
[6]
  AC50: 25.8 µM (active)
[7]
  outcome: inactive
CYP2C8 (gene 1558)
  outcome: inactive
CYP2C9 (gene 1559)
  outcome: inactive

## CN1C(=O)CC[C@H]1c1cccnc1
[1]
  outcome: inactive
Caspase-3 (Homo sapiens)
  outcome: inactive
[3]
  outcome: inactive
[4]
  AC50: 91.4 µM (active)
[5]
  outcome: inactive
[6]
  outcome: inactive
[7]
  outcome: inactive
CYP2C8 (gene 1558)
  outcome: inactive
CYP2C9 (gene 1559)
  outcome: inactive

## CC(C)(c1cc(Br)c(O)c(Br)c1)c1cc(Br)c(O)c(Br)c1
[1]
  outcome: inactive
[3]
  outcome: inactive
[4]
  outcome: inactive
[5]
  outcome: inactive
[6]
  AC50: 89.3 µM (active)
[7]
  outcome: inactive
CYP2C8 (gene 1558)
  outcome: inactive
CYP2C9 (gene 1559)
  outcome: inactive

## CC[C@H](NC(=O)c1cc(F)ccc1NS(=O)(=O)c1cccc2cccnc12)c1ccccc1
[1]
  outcome: inactive
Caspase-3 (Homo sapiens)
  outcome: inactive
[3]
  outcome: inactive
[4]
  AC50: 76 µM (active)
[5]
  outcome: inactive
[6]
  AC50: 88.2 µM (active)
[7]
  AC50: 0.972 µM (active)
CYP2C8 (gene 1558)
  outcome: inactive
CYP2C9 (gene 1559)
  AC50: 78.5 µM (active)

## OC12N=C(c3ccccc3)SC1Cc1cc(Cl)ccc12 (stereo not drawn)
[1]
  AC50: 20.3 µM (active)
Caspase-3 (Homo sapiens)
  outcome: inactive
[3]
  outcome: inactive
[4]
  AC50: 1.25 µM (active)
[5]
  outcome: inactive
[6]
  AC50: 11.6 µM (active)
[7]
  AC50: 80.4 µM (active)
CYP2C8 (gene 1558)
  AC50: 39.6 µM (active)
CYP2C9 (gene 1559)
  AC50: 37.7 µM (active)
